# PubChem BioAssay AID602393 (Broad Institute, 2012)
# Hit rate of the full screen: of about 350,000 compounds, about 7,000 (2%) were called active. The full list was thinned out, with actives kept by preference. Unmarked numbers belong to inactive results. Cut-off read from the data, not from the text of the source: active = activation above about 40%; inconclusive = no clear call, values can overlap the other calls; inactive = below that.
# Test: raisers of Bmi1 knock-in reporter signal – mouse ES cells, Bmi1 luciferase knock-in, single point, esBAF inhibitor project, primary screen (AID 602393);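 note: 0% = median of the plate's neutral control wells and 100% = double that signal; a rise in the Bmi1 reporter signal indicates esBAF inhibition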
# Details: 24 h, at 12.5 µM, active compounds read high, 100% = twice the neutral-well signal
row,SMILES,reporter increase
1,COc1ccc(/C=N/OCc2ccccc2C#N)c(OC)c1,82.2% (active)
2,O=C(C[C@@H]1CC[C@@H](NC(=O)c2cccnc2)[C@H](CO)O1)NCCN1CCCCC1,-6.27%
3,CCc1c(C)nc2cc(-c3cccs3)[nH]n2c1=O,48.4% (active)
4,CCc1ccc(NC(=O)Nc2ccncc2)cc1,19.8%
5,C[C@@H]1CN([C@H](C)CO)S(=O)(=O)c2ccc(-c3cncnc3)cc2O[C@@H]1CN(C)Cc1ccccn1,-3.4%
6,C=CCn1nc(C(=O)OCC)cc1-c1sc(NC(=O)c2ccccc2)nc1C,4.24%
7,C[C@@H]1CCCCO[C@H](CN(C)Cc2ccc(C(F)(F)F)cc2)[C@H](C)CN([C@@H](C)CO)C(=O)c2cc(N(C)C)ccc2O1,0.085%
8,COc1ccccc1/C=C/C(=O)NC(=S)N1CCOCC1,44.4% (active)
9,COc1ccc(CCNC(=O)c2cc(-c3ccc4c(c3)OCO4)on2)cc1OC,0.657%
10,O=C(OCc1ccccc1F)c1ccc2c(c1)OCCO2,58.2% (active)
11,CN(c1cccc(NC(=O)Nc2ccc(Cl)cc2)c1)S(C)(=O)=O,50.6% (active)
12,Cc1noc(C)c1S(=O)(=O)Nc1ccc2c(c1)C(=O)N([C@@H](C)CO)C[C@@H](C)[C@@H](CN(C)Cc1ccccc1)OCCCC[C@H](C)O2,-1.71%
13,CCn1ccnc1CN(C)C(=O)c1ccc2nc(Cc3ccc(OC)cc3)oc2c1,-2.21%
14,O=C(c1ccco1)N1CCN(C(=O)c2cc(-c3ccccc3F)no2)CC1,66.3% (active)
15,COc1ccc(C(=O)Nc2ccc3c(c2)OCO3)cc1OC,53.2% (active)
16,CC(=O)Nc1ccc(S(=O)(=O)N(C)CC(=O)NCCC2=CCCCC2)cc1,-5.82%
17,CN(C)C(CNC(=O)c1cc2ccccc2o1)c1ccccc1 (centres undefined),7.21%
18,COc1ccc(C#Cc2cnc3c(c2)C(=O)N([C@H](C)CO)C[C@@H](C)[C@H](CN(C)C(=O)Nc2cccc(OC)c2)O3)cc1,4.12%
19,O=C(CSCc1cccs1)N1CCCC1,33.4%
20,COCC#Cc1cnc2c(c1)C(=O)N([C@H](C)CO)C[C@H](C)[C@@H](CN(C)C(=O)Nc1cc(F)ccc1F)O2,6.3%
21,COc1ccc(Cc2nnc(NC(=O)c3ccc(OC)cc3OC)s2)cc1,60.8% (active)
22,CC(C)(C)C1CCc2c(sc3nc(SCC(N)=O)nc(N)c23)C1 (centres undefined),-0.656%
23,C[C@@H]1CN([C@H](C)CO)C(=O)c2cc(-c3ccncc3)cnc2O[C@@H]1CN(C)C(=O)Cc1cccnc1,-2.67%
24,Cc1ccn(CCC(=O)N2c3ccccc3CC2C)n1 (centres undefined),0.95%
25,CN(C)c1cc[n+](Cc2ccccc2)cc1,12.9%
26,CCC(=O)Nc1ccc2c(c1)OC[C@H](C)N(Cc1ccccc1F)C[C@H](C)[C@@H](OC)CN(C)C2=O,0.435%
27,CO[C@H]1CN(C)C(=O)c2cc(NC(=O)c3cc(C)on3)ccc2OC[C@@H](C)N(C(C)=O)C[C@H]1C,-1.52%

row,SMILES,reporter increase
1,N#C[C@H]1[C@@H](c2ccc(-c3ccccc3F)cc2)[C@H](CO)N1C(=O)c1ccccn1,-5.75%
2,Cc1ccnc(NC(=O)CNC(=O)c2ccccc2)c1,20.5%
3,CCOC(=O)C1(Cc2ccccc2C)CCCN(C(=O)c2ccc(COC)o2)C1 (centres undefined),52.7% (active)
4,Cc1ccc(C)c(OCc2cc(C(=O)N3CCN(c4cnccn4)CC3)no2)c1,3.21%
5,CCNC(=O)C[C@@H]1CC[C@H](NC(=O)NC2CCCCC2)[C@H](CO)O1,-1.71%
6,O=C(NC1CCCCCC1)C1CCN(C(=O)c2ccc(Cl)cc2)CC1,1.61%
7,CC(=O)c1cc(C#N)c(SCC(=O)C(C)(C)C)nc1C,50.6% (active)
8,O=c1cc(CCl)nc2scc(-c3ccccc3)n12,-3.84%
9,C/C(=N\c1nc2ccccc2n1C)c1cc(Cl)ccc1O,-2.25%
10,C[C@H](CO)N1C[C@H](C)[C@H](CN(C)CC2CCCCC2)Oc2c(NC(=O)c3cnccn3)cccc2C1=O,-2.88%
11,O=C1N=C(N2CCOCC2)S/C1=C\C=C/c1ccccc1,55.8% (active)
12,O=C(COC(=O)c1ccccc1C(=O)c1ccccc1)c1ccco1,-5.33%
13,O=C(C[C@H]1C=C[C@H](NC(=O)c2cnccn2)[C@@H](CO)O1)NCc1ccccc1F,-2.01%
14,O=C(CN1CCN(c2ccccc2F)CC1)c1ccc2c(c1)OCO2,14.1%
15,COc1ccc(-c2cnc3c(c2)C(=O)N([C@@H](C)CO)C[C@@H](C)[C@H](CN(C)C)O3)cc1,-2.94%
16,CC(C)CC#Cc1cnc2c(c1)C(=O)N([C@H](C)CO)C[C@H](C)[C@@H](CN(C)C(=O)Cc1cccnc1)O2,-2.07%
17,CCC1([N+](=O)[O-])COC(c2ccc(C(C)C)cc2)OC1 (centres undefined),98.9% (active)
18,COCC#Cc1ccc2c(c1)O[C@H](CN(C)C(=O)C1CCOCC1)[C@@H](C)CN([C@@H](C)CO)S2(=O)=O,5.12%
19,O=C(OCCN1C(=O)c2ccccc2C1=O)Oc1ccccc1,-11.2%
20,COc1cccc(NC(=O)C[C@@H]2CC[C@@H]3[C@H](COc4ccc(NC(=O)C5CCOCC5)cc4C(=O)N3C)O2)c1,1.18%
21,O=C(Nc1ccc(Cl)cc1)c1csc([C@H]2C[C@H](O)[C@@H](CO)O2)n1,67.4% (active)
22,C[C@H](CO)N1C[C@H](C)[C@@H](CN(C)CC2CCCCC2)Oc2ccc(NS(=O)(=O)c3cccs3)cc2CC1=O,-1.82%
23,Cn1cnc(CCNC(=O)[C@H]2[C@H](CO)[C@H]3Cn4c(cccc4=O)[C@H]3N2C(=O)Nc2ccccc2)c1,6.91%
24,C[C@H](CO)N1C[C@H](C)[C@@H](CN(C)Cc2ccncc2)Oc2ccc(NS(=O)(=O)c3ccc(Cl)cc3)cc2CC1=O,4.09%
25,C[C@H](CO)N1C[C@H](C)[C@H](CN(C)S(=O)(=O)c2ccccc2)Oc2cc(Br)ccc2S1(=O)=O,3.8%
26,CN1C(=O)c2cc(NC(=O)Nc3ccccc3Cl)ccc2OC[C@H]2O[C@@H](CC(=O)O)CC[C@H]21,3.49%
27,CO[C@@H]1CN(C)C(=O)c2cc(NC(=O)c3ccc4c(c3)OCO4)ccc2OC[C@H](C)N(CCC(F)(F)F)C[C@H]1C,1.54%

row,SMILES,reporter increase
1,COCC(=O)Nc1ccc2c(c1)C(=O)N(C)C[C@@H](OC)[C@H](C)CN(C(=O)CC1CC1)[C@H](C)CO2,0.458%
2,Cc1ccccc1C(=O)Nc1ccccc1Sc1ccccc1,-8.84%
3,O=C(Nc1cccc2ccccc12)NC1CC1,-6.94%
4,Cc1cc(C)nc(NC(=O)Nc2ccccc2C(F)(F)F)n1,-6.57%
5,COCC(=O)N1C[C@@H](C)[C@H](OC)CN(C)C(=O)c2ccc(NC(=O)c3ccc(F)cc3)cc2OC[C@H]1C,-1.39%
6,COc1ccccc1N1CCN(/N=C\C(Br)=C\c2ccccc2)CC1,24.6%
7,O=C(CSc1nc2ccccc2c(=O)n1-c1ccccc1F)N1CCOCC1,-4.38%
8,O=C(NCc1ccc2c(c1)OCO2)c1ccc(Cl)s1,16.1%
9,C[C@H](CO)N1C[C@H](C)[C@@H](CN(C)Cc2ccc(C(=O)O)cc2)Oc2ccc(NS(=O)(=O)c3cn(C)cn3)cc2CC1=O,-1.15%
10,Cc1cc(Cl)nc(NC(=O)Nc2cccc(Cl)c2)n1,74.9% (active)
11,CC(=O)c1cccc(NC(=O)Nc2ccc(C)cc2)c1,42.2% (active)
12,C/C=C/c1ccc([C@H]2[C@@H](CO)N(C(C)=O)[C@H]2CN(C)S(C)(=O)=O)cc1,-4.53%
13,CO[C@H]1CN(C)C(=O)c2ccc(NS(=O)(=O)c3cn(C)cn3)cc2OC[C@@H](C)N(C)C[C@@H]1C,-7.11%
14,COc1ccc(Nc2cc(=O)oc3ccccc23)cc1,3.87%
15,Cc1ccc(C(=O)Nc2ccc3c(c2)OCO3)cc1S(=O)(=O)N1CCCCC1,57% (active)
16,COc1ccccc1S(=O)(=O)N[C@@H]1CC[C@@H](CCNC(=O)C2CCCCC2)O[C@@H]1CO,-1.9%
17,c1ccc2c(c1)CCc1snnc1-2,-3.35%
18,Cc1ccc(-c2ccc3c(c2)O[C@H](CN(C)C(=O)Nc2ccccc2)[C@@H](C)CN([C@@H](C)CO)S3(=O)=O)cc1,-1.56%
19,CN1C(=O)c2cc(NC(=O)C3CCCCC3)ccc2OC[C@H]2O[C@@H](CC(=O)NC3CCCC3)CC[C@@H]21,0.376%
20,COc1ccc(Nc2oc(-c3ccccc3Cl)nc2C#N)cc1,11.5%
21,CCn1c(Cc2cccs2)nnc1SCC(=O)c1ccc(C)cc1,25.1%
22,O=C(c1ccccc1)N1CCN(c2cc(-c3ccccc3)nc3cc(-c4cccc(Cl)c4)nn23)CC1,-1.84%
23,C[C@@H]1CN([C@@H](C)CO)C(=O)c2cc(NC(=O)C3CCCCC3)ccc2O[C@@H](C)CCCCO[C@H]1CN(C)C(=O)Nc1ccc2c(c1)OCO2,7.74%
24,CO[C@H]1CN(C)C(=O)c2ccc(NC(=O)c3cccc(F)c3)cc2OC[C@H](C)N(CC2CC2)C[C@@H]1C,9.27%
25,COc1ccc(S(=O)(=O)N2CC[C@@H]3[C@@H](CO)Nc4ccc(C#Cc5cccnc5)cc4[C@@H]32)cc1,7.74%
